From PubChem
BRCA1 expr act: activators of BRCA1 expression | MCF7-BRCA1-FFLuc reporter, luminescence, 48 h; response scale: scaled: vehicle 0%, 10 µM genistein 100% | AID 624202 | Potency, µM (series often up to 46.1 µM), without a hit: at the top dose activation, actives largely listed as activators | actives 1.1% (n = 380,000); note: potency is the fitted concentration of half-maximal effect; nearly all actives have a fitted effect of over 80% in size
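MCF7-BRCA1-FFLuc cells, 2000/well in phenol-red-free MEM, attached 2 h then treated 48 h at 37 C. Luciferase luminescence read 15 min after reagent; normalized to genistein maximum activation (10microM) and DMSO, concentration-response fitted.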
IL2 activator: activates IL-2 in a cell-based reporter assay | IL-2 activation reporter assay, cell-based qHTS; stimulated with anti-CD3/CD4/CD28 beads; in transgenic mouse T cells | activation, % (series mostly up to about 46 µM) | actives 0.065% (n = 360,000) | AID 652025; in the data active = activation above about 50%; inconclusive = mostly about 30% to 49%; note: 0% is about no effect
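Quantitative HTS in unstimulated transgenic mouse T cells, with memory T cells as non-tolerant control and PMA/ionomycin as tolerance-bypass control. Compound pretreatment lasted 60 minutes before 18 h bead stimulation; EGFP/DsRed fluorescence read.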
Nrf2 ARE act: activates Nrf2 signaling. AREc32 ARE-luciferase reporter (MCF7-derived line), luminescence, 24 h. Potency, µM (top dose mostly 46.1 µM), without a hit: at the highest dose activation, usual class: activators. actives 0.31% (n = 410,000); note: potency is the fitted concentration of half-maximal effect; % of control where 0% means no effect; nearly all actives have a fitted effect of over 65% in size
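ARE-driven firefly luciferase activity in AREc32 cells measured after a 24 hr compound exposure at 37 deg C, using Steady-Glo reagent and a 30 min room-temperature hold.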
A549 viability: counter-screen for Nrf2 inhibitors: cytotoxicity in A549 cells; actives 0.16% (n = 390,000); Potency, µM (highest dose often 46 µM), for the others: at the highest dose activity change, negative = cytotoxicity, usual class: inhibitors; A549 ARE-Fluc cells, CellTiter-Fluor viability, 18-24 h; note: potency is the fitted concentration of half-maximal effect; % is set by controls: 0 for no effect and ±100 for the full control effect
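A549 ARE-Fluc cells in 5% FBS OPTI-MEM, 5000 cells/well, rested 2 h then exposed to compounds in concentration-response for 18-24 h at 37 °C. Viability by CellTiter-Fluor fluorescence (Ex 405/Em 525) after 30 min; luciferase luminescence (BugLite, 15 min, RT) read afterwards.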
Nrf2 block: blocks Nrf2 signaling | actives 2.1% (n = 360,000) | AID 504444 | Potency, µM (doses to about 46 µM), inactives show at the highest dose activity change, negative = inhibition, usual class: inhibitors | A549 ARE-Fluc reporter, luciferase luminescence, 18-24 h; note: potency is the fitted concentration of half-maximal effect; % is set by controls: 0 for no effect and ±100 for the full control effect; nearly all actives have a fitted effect of over 60% in size
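A549 ARE_Fluc cells (5000/well, 5% FBS OPTI-MEM) pre-incubated 2 h, then treated with compounds 18-24 h at 37C/5% CO2 in concentration-response. CellTiter-Fluor viability read first; BugLite luciferase luminescence after 15 min at room temperature gives Nrf2 activity.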
p53 reactivator: mutant p53 re-activation in reporter cells. Potency, µM (series often up to 92.2 µM), without a hit: top-dose activity change, positive = activation, usual class: activators. H1299 p53-A138V BP100-luciferase reporter, luminescence, 24 h. actives 0.063% (n = 320,000); note: potency is the fitted concentration of half-maximal effect; % of control where 0% means no effect; nearly all actives have a fitted effect of over 45% in size
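H1299 (p53-null), stable ts p53-A138V + BP100-Luc; 1000 cells/well, Opti-MEM/10% FBS; cpd 4 pt, 1:5; 24 h, 37 deg C, 5% CO2; detection reagent 10 min RT; luminescence.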
The depositor's hits bear a star. Only some compounds are listed: those with a hit (about 3.2% of all), similar ones and a draw of the others. Unless noted, calls come from the whole dose curve; as a rule, active = well fitted curve in the direction sought with a large enough effect; inconclusive = small, poorly fitted or top-dose-only effect, or another doubt; inactive = no such curve, though single readings can be large; an effect the other way counts as inactive or inconclusive.

What do the screens show for `c1ccc(Oc2ccc(-c3ccnc4ncnn34)cc2)cc1`?
BRCA1 expr act: 2%; IL2 activator: -3; Nrf2 ARE act: 7%; A549 viability: -12%; Nrf2 block: -11%; p53 reactivator: 5%

What do the screens show for `CCOC(=O)c1cc(-c2ccc(OC)cc2)n[nH]1`?
BRCA1 expr act: 11µM*; IL2 activator: 0; Nrf2 ARE act: 4%; A549 viability: 1%; Nrf2 block: 30%; p53 reactivator: inconclusive

How did Cc1cccc(C(=O)NC2CCN(C#N)CC2)c1 do in these assays?
A549 viability: -3%; Nrf2 block: -8%

How did COC(=O)CNC(=O)COC(=O)/C=C/c1ccccc1[N+](=O)[O-] do in these assays?
BRCA1 expr act: -30%; IL2 activator: 1; Nrf2 ARE act: 28%; A549 viability: 0%; Nrf2 block: 22%; p53 reactivator: 1%

What do the screens show for `COc1ccccc1C(c1nnnn1Cc1ccco1)N1CCN(c2cccc(C)c2C)CC1` (configuration not stated)?
BRCA1 expr act: -48%; IL2 activator: -3; Nrf2 ARE act: -1%; A549 viability: -15%; Nrf2 block: 12µM*; p53 reactivator: 3%

Results for CC(C)CN(CC(C)C)S(=O)(=O)c1ccc(C(=O)Nc2sc3c(c2C(N)=O)CCN(C(C)C)C3)cc1 ?
BRCA1 expr act: -24%; Nrf2 ARE act: 12%; A549 viability: 25%

Results for Cc1ccc(CNC(=O)C2CCCN(Cc3nc(-c4cccc(C)c4)oc3C)C2)cc1 (configuration not stated) ?
Nrf2 ARE act: -1%; A549 viability: -3%; Nrf2 block: inconclusive

How did COc1ccc(-c2cc(C(=O)N3CCCCC3C)no2)cc1OC (configuration not stated) do in these assays?
Nrf2 ARE act: 6%; A549 viability: -2%; Nrf2 block: 12%

How did O=C1NC(=S)S/C1=C\c1cc2ccccc2nc1N1CCCCC1 do in these assays?
BRCA1 expr act: -7%; IL2 activator: 3; Nrf2 ARE act: -1%; A549 viability: -28%; Nrf2 block: 21µM*; p53 reactivator: 3%

Results for O=C(NCCCCc1ccccc1)c1cccc(NC(=O)C2CCC2)c1 ?
BRCA1 expr act: 5%; IL2 activator: -1; Nrf2 ARE act: 1%; A549 viability: 0%; Nrf2 block: 16µM*

Results for Cc1ccc(OCCn2cc(C(=O)C3CCCCC3)c3ccccc32)cc1 ?
Nrf2 ARE act: 4%; A549 viability: 1%; Nrf2 block: 4%

How did O=C(NCCOc1ccc(Cl)cc1)c1cccc(S(=O)(=O)N2CCCC2)c1 do in these assays?
BRCA1 expr act: 1%; IL2 activator: -1; Nrf2 ARE act: -1%; A549 viability: 0%; Nrf2 block: 23µM*; p53 reactivator: -11%

How did O=C(c1ccc2c(c1)N(Cc1ccc(F)cc1)CCS2)N1CCN(c2ccccc2)CC1 do in these assays?
Nrf2 ARE act: 1%; A549 viability: inconclusive; Nrf2 block: 21µM*

What do the screens show for `Cc1cc(C)c2nc(NC(=O)c3ccc([N+](=O)[O-])o3)sc2c1`?
BRCA1 expr act: -2%; IL2 activator: 2; Nrf2 ARE act: inconclusive; A549 viability: -14%; Nrf2 block: 5%; p53 reactivator: inconclusive

How did O=C(CSC1=Nc2ccccc2C2CC=NN12)NCc1ccco1 (configuration not stated) do in these assays?
BRCA1 expr act: -55%; IL2 activator: 1; Nrf2 ARE act: 0.63µM*; A549 viability: -20%; Nrf2 block: inconclusive; p53 reactivator: -26%

What do the screens show for `O=C(CC1C[C@H](C(=O)N2CCOCC2)[C@@]2(CCC3CCCC3)c3[nH]c4ccccc4c3CCN2C1=O)NCC12CC3CC(CC(C3)C1)C2` (some centres not stated)?
BRCA1 expr act: 2%; IL2 activator: -1; Nrf2 ARE act: 0%; A549 viability: inconclusive; Nrf2 block: 23µM*; p53 reactivator: 1%

How did COc1cc(NC(=O)CCc2c(C)nc3cc(-c4ccccc4)nn3c2C)cc(OC)c1OC do in these assays?
BRCA1 expr act: -13%; Nrf2 ARE act: -2%; A549 viability: -3%; Nrf2 block: 2.6µM*

Results for O=C1CCCc2[nH]c(=O)c(C(=O)NCc3ccccc3)cc21 ?
BRCA1 expr act: 8%

What do the screens show for `CCOC(=O)c1c(C)[nH]c(C)c1S(=O)(=O)NCC(=O)Nc1cccc(Cl)c1`?
BRCA1 expr act: 0%; Nrf2 ARE act: 0%; A549 viability: -2%; Nrf2 block: -13%

How did COc1ccc(C(=O)c2sc(Nc3ccc(NC(C)=O)cc3)nc2C)cc1 do in these assays?
BRCA1 expr act: -38%; IL2 activator: 3; Nrf2 ARE act: 7%; A549 viability: -10%; Nrf2 block: -10%; p53 reactivator: -5%

Results for COCCCn1c(C)nc2c(c1=O)c1nc3ccccc3nc1n2CCc1ccccc1 ?
BRCA1 expr act: -26%; IL2 activator: 0; Nrf2 ARE act: -1%; A549 viability: -11%; Nrf2 block: 8.2µM*; p53 reactivator: -6%

Results for CCOC(=O)c1cccc(N/C=C/C(=O)c2ccc(OC)c(OC)c2)c1 ?
BRCA1 expr act: 87%; IL2 activator: -2; Nrf2 ARE act: 5%; A549 viability: -13%; Nrf2 block: 4%; p53 reactivator: 16%

What do the screens show for `Cc1nn(-c2ccccc2)c(C)c1/C=N/NC(=O)c1cc(C23CC4CC(CC(C4)C2)C3)[nH]n1`?
BRCA1 expr act: -95%; IL2 activator: -2; Nrf2 ARE act: 4%; A549 viability: inconclusive; Nrf2 block: 13µM*; p53 reactivator: -8%

Results for CCN(CC)c1ccc(NC(=O)/C=C\c2ccccc2Cl)cc1 ?
BRCA1 expr act: 3.2µM*; IL2 activator: -4; Nrf2 ARE act: 2%; A549 viability: 0%; Nrf2 block: -7%; p53 reactivator: 12%

Results for COc1ccc(COC(=O)c2cc(S(=O)(=O)N3CCCCC3)ccc2N2CCOCC2)cc1 ?
BRCA1 expr act: -18%; IL2 activator: -1; Nrf2 ARE act: 0%; A549 viability: -1%; Nrf2 block: inconclusive; p53 reactivator: -3%

What do the screens show for `CCC(C)N=Cc1c(NCc2ccco2)nc2c(C)cccn2c1=O` (configuration not stated)?
BRCA1 expr act: -30%; IL2 activator: -2; Nrf2 ARE act: 13µM*; A549 viability: -5%; Nrf2 block: -5%; p53 reactivator: -34%

Results for CC1CCN(S(=O)(=O)c2ccc3c(c2)N(CC(=O)NCCN(C)C)C(=O)CO3)CC1 ?
BRCA1 expr act: 1%; Nrf2 ARE act: -1%; A549 viability: 2%; Nrf2 block: 11%

What do the screens show for `CCc1c(C)[nH]n(-c2nc(-c3ccccc3)cs2)c1=O`?
BRCA1 expr act: 34%; IL2 activator: 0; Nrf2 ARE act: 4%; A549 viability: 4%; Nrf2 block: inconclusive; p53 reactivator: 22%
